# Values joined by “and” are separate entries in the source; they are usually repeats but may differ in a detail not shown here. Equal values may be shown once. The campaign covered roughly 390,000 compounds. About 4,000 (1%) were called active. Not shown: some 7% with an inconclusive outcome. The call rests on the fitted dose curve; in most records, active means well fitted inhibition curve with a large enough effect; inconclusive means small, poorly fitted or top-dose-only effect, or another doubt; inactive means no such curve, though single readings can be large or run the other way. Shown is part of a subset that was picked to be rich in actives. Entries that show only a call come without a potency. More than one record can exist for a structure, and the calls need not agree.
# Molecular target: DNA polymerase iota (Homo sapiens) (UniProt Q9UNA4)
# Experiment: qHTS for Inhibitors of Polymerase Iota
# Settings: Pol iota fluorescent replication assay, 10 min; series mostly up to 115 µM
# Method in brief: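 Pol iota at 10 nM preincubated 15 min with compounds at room temperature; reaction started with fluorescent substrate, 50 nM final. Fluorescence read kinetically at 0 and 10 min; buffer-only wells as negative control.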
# Potency means the concentration at half of the fitted maximal effect.
# DNA polymerase iota (Homo sapiens), sequence (Q9UNA4 whole entry, looked up): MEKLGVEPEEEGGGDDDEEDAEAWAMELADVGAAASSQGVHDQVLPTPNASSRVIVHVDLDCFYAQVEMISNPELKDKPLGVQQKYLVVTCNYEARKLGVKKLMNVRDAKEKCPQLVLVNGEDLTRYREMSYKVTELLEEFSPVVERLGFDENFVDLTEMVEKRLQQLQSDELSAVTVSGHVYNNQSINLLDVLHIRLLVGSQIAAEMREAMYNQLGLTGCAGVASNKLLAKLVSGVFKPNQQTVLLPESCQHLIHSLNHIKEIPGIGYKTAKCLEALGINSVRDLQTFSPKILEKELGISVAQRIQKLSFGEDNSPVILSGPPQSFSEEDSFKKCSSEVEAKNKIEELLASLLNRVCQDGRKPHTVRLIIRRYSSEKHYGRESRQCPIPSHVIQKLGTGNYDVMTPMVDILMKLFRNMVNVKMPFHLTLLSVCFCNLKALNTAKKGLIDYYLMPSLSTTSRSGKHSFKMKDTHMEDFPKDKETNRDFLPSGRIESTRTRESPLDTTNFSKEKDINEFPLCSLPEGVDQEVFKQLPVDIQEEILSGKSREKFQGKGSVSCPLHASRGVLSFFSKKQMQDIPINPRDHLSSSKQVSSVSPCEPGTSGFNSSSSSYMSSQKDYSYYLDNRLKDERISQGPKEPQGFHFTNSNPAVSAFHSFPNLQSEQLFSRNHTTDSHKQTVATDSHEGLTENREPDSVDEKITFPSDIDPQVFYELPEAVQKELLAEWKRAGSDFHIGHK
row,Structure (SMILES),Potency
1,CCOC(=O)c1cccc(NC(=O)C(Cc2ccccc2)NS(=O)(=O)c2cccc3nsnc23)c1 (centres undefined),inactive
2,O=C(CCc1nc2sc3c(c2c(=O)[nH]1)CCCC3)NCC(=O)Nc1ccccc1Br,50.1 µM (active)
3,COC(=O)c1ccccc1NC(=O)c1ccc2c(=O)n3c(nc2c1)CCCCC3,inactive
4,O=C(NC(=S)Nc1ccc(Cl)c(C(=O)O)c1)c1cncc(Br)c1,inactive
5,O=C(CCc1nc(CN2CCN(S(=O)(=O)c3ccc(Br)cc3)CC2)no1)N1CCCCC1,inactive
6,O=[N+]([O-])c1ccc(N(CCO)Cc2ccccc2)c([N+](=O)[O-])c1,inactive
7,COc1ccc(-c2cc(C(=O)NCc3cc(OC)c(OC)c(OC)c3)[nH]n2)cc1,inactive
8,Cc1ccc(-c2nnc(Nc3ccc(C(=O)N(C)C)cc3)c3ccccc23)cc1S(N)(=O)=O,inactive
9,CCN(CC)CCNC(=O)Cn1ncc2c3ccccc3n(Cc3ccccc3C)c2c1=O,inactive
10,Cc1cc(/C=C2/SC(=O)N(CC(=O)OC(C)C)C2=O)c(C)n1C,inactive
11,O=C1CCCN1C(=O)COc1ccc([N+](=O)[O-])cc1,inactive
12,CN(C(=O)CSc1nnc(NC(=O)Nc2ccccc2)s1)c1ccccc1,inactive
13,O=C(O)C1CCN(c2ccc([N+](=O)[O-])cc2[N+](=O)[O-])CC1,20 µM (active)
14,COc1ccc(CN(C)C(=O)c2cc(-c3ccc(C)cc3C)nc3ccccc23)c(OC)c1OC,inactive
15,Cc1ccn2c(=O)nc(SCC(=O)NCc3ccc4c(c3)OCO4)nc2c1,44.7 µM (active)
16,O=C(CSc1nc(Nc2ccc(F)c(F)c2)c2ccccc2n1)c1ccc(Cl)cc1,inactive
17,Cc1ccc(S(=O)(=O)c2nc(-c3ccco3)oc2SCC(=O)Nc2ccc(F)cc2)cc1,inactive
18,COc1ccc(OC)c(NC(=O)/C=C/c2ccc(C)o2)c1,inactive
19,O=C(COc1ccc([N+](=O)[O-])cc1)Nc1cccc(C(=O)Nc2ccccc2C(=O)O)c1,inactive
20,CC(C)(C)n1c(=O)[nH]c2c(c1=O)CCC2,inactive
21,Cc1ccc2ncc(C(=O)Nc3ccc(OC(F)(F)F)cc3)c(=O)n2c1,inactive
22,COc1cc(O)c2c(=O)c3c(O)c(O)ccc3oc2c1OC,inactive
23,COc1ccccc1C(=O)Nc1c(C(=O)Nc2ccc(C)cc2)oc2ccccc12,inactive
24,Cc1ccc(-n2ncc3c(=O)n(-c4ccc(C)c(C)c4)c(-c4ccco4)nc32)cc1,inactive
25,Cc1ccc(C(=O)N/C(=C\c2ccco2)C(=O)N2CCSCC2)cc1C,inactive

row,Structure (SMILES),Potency
1,Cc1cccc(C)c1NC(=O)COC(=O)c1ccccc1O,inactive
2,O=C1/C(=C/c2coc3ccc(O)cc3c2=O)SC(=S)N1c1ccccc1,inactive
3,CCCCOc1ccc(C(=O)NO)cc1,inactive
4,COc1ccc(C2(Nc3cccc(F)c3)C(=O)c3ccccc3C2=O)cc1,inactive
5,COc1cc2c(cc1OC)C(C(=O)Nc1cc(C)c(OC)c(C)c1)CC(=O)N2 (centres undefined),inactive
6,CCCCC(=O)OC1=CN(Cc2ccccc2)S(=O)(=O)c2ccccc21,inactive
7,N#Cc1c(N2CCCCC2)nc(N)c2c(N)nc(SCC(=O)O)cc12,7.08 µM (active)
8,Cc1cccc(-n2ncc(C(=O)N3CCN(c4ccc(Cl)cc4)CC3)c2C2CCN(C(=O)OC(C)(C)C)CC2)c1,inactive
9,Cc1ccc(CN(C(=O)COc2ccc(Cl)cc2C)C2CCS(=O)(=O)C2)o1 (centres undefined),inactive
10,N#Cc1cccc(OC(=O)c2ccc3c(=O)n4c(nc3c2)CCC4)c1,20 µM (active)
11,CN(CCC#N)c1ccc(C=O)cc1,inactive
12,Cc1c(CC(=O)N2CCN(C(=O)C3COc4ccccc4O3)CC2)c(=O)oc2c(O)c(O)ccc12 (centres undefined),3.16 µM (active)
13,CCOc1cc(C(=O)NCCc2csc3nc(-c4ccc(C)cc4)nn23)cc(OCC)c1OCC,inactive
14,O=C(CCCOc1ccccc1)NCc1ccco1,inactive
15,O=C(Nc1ccc([N+](=O)[O-])cc1)c1cnn2c1NC(=C1CC1)C=C2C(F)F,inactive
16,COc1ccc(-c2cn3nc(N4CCCC(C(=O)NCCCOC(C)C)C4)sc3n2)cc1 (centres undefined),inactive
17,Cc1ccsc1C(=O)OCC(=O)NCCc1ccccc1,inactive
18,Cc1ccc(/C=N/NC(=S)NC2CCCCC2)o1,inactive
19,Cc1nn(-c2nc(-c3ccccc3)cc(C(F)(F)F)n2)c(C)c1Cl,inactive
20,Cc1cc(OC(C)C(=O)Nc2sc3c(c2C(N)=O)CCCC3)ccc1Cl (centres undefined),inactive
21,Cc1ccc(CCNC(=O)C2CCN(c3nnc(-n4cccc4CNc4ccc(C)cc4)s3)CC2)cc1,inactive
22,COC(=O)c1scc(-c2ccccc2)c1S(=O)(=O)Nc1ccccc1,inactive
23,CCOC(=O)c1cccc(NC(=O)c2cc(S(=O)(=O)N3CCCC(C)C3)cn2C)c1 (centres undefined),inactive
24,COc1cc(/C=C/C(=O)OCC(=O)NC(=O)NCc2ccccc2)ccc1OCC#N,inactive
25,COc1ccccc1NC(=O)Cn1cnc2ccc(S(=O)(=O)N3CCC(C)CC3)cc2c1=O,inactive

row,Structure (SMILES),Potency
1,CN(CC(=O)Nc1ccccc1F)S(=O)(=O)c1ccc2c(c1)c(=O)n(C)c(=O)n2C,inactive
2,COc1ccc(/C=C/c2ccnc3ccccc23)cc1OC,inactive
3,CCOc1ccc(C(=O)COC(=O)c2ccc(-n3cnnn3)cc2)cc1,inactive
4,C=C(C)C(=O)Nc1cccc(C2=NOC3(C2)C[C@H](C(N)=O)N(C(=O)C(c2ccccc2)c2ccccc2)C3)c1 (some centres undefined),31.6 µM (active)
5,CCOc1ccc(NC(=O)c2ccc(NC(=O)COC(=O)c3ccc(NC(=O)CC#N)cc3)cc2)cc1,8.91 µM (active)
6,O=C(N/N=C/c1cccc(OC(=O)c2ccc([N+](=O)[O-])cc2)c1)c1cccnc1,inactive
7,CN(C)c1ccc(C=Nc2ccc(/C=C/c3ccnc4ccccc34)cc2)cc1,inactive
8,Cc1ccc2[nH]c3c(=O)n(CC(=O)NC(C)C)ncc3c2c1,inactive
9,O=C(CCc1nnc2ccc(NCc3ccco3)nn12)Nc1cc(F)ccc1F,inactive
10,O=C(O)c1ccc(Cn2c(SCc3ccc(F)cc3)nc3ccncc32)cc1,inactive
11,O=C(Cn1c(=O)nc(-c2ccccc2)c2cc(Cl)ccc21)NCc1ccc(Cl)cc1,inactive
12,Cc1ccc(-c2nc3ccccn3c2Nc2ccc(F)cc2)o1,inactive
13,CN1CCN(/[N+]([O-])=N/Oc2ccc([N+](=O)[O-])cc2[N+](=O)[O-])CC1,inactive
14,COc1ccc(-c2c(C)c3ccc(O)c(CN4CCN(C)CC4)c3oc2=O)cc1OC,inactive
15,COc1ccc(Cn2c(=O)n(-c3ccccc3C)c(=O)c3c4c(sc32)CN(C(C)=O)CC4)cc1,inactive
16,CCOc1ccccc1CNC(=O)c1ccc(-n2c(C)cc3c2CCC(C)C3)cc1 (centres undefined),inactive
17,O=c1/c(=C/c2ccc(CNS(=O)(=O)c3ccccc3)o2)sc2n1CCN=2,35.5 µM (active)
18,CC(C)(C)n1ncc2c(=O)n(Cc3ccc(Cl)cc3)cnc21,inactive and 10 µM (active)
19,CCOc1ccc(Nc2c(S(=O)(=O)c3ccccc3)cnc3ccccc23)cc1,inactive
20,CCc1ccccc1NC(=O)N1CCC2(CC1)Oc1ccccc1C(=O)N2Cc1ccccc1F,inactive
21,Cc1ccc(CCNC(=O)c2ccc3c(c2)N(Cc2cc(C)ccc2C)C(=O)c2ccccc2S3=O)cc1 (centres undefined),inactive
22,COc1ccc(/C=C/C(=O)c2cc(Br)ccc(=O)c2O)cc1,2.51 µM (active)
23,COc1ccccc1CNC(=O)c1ccc(CS(=O)c2ccccc2Cl)o1 (centres undefined),inactive
24,Cc1cc[n+](C2CCCCC2)cc1,inactive
25,CCc1ccccc1NC(=O)Cn1c(=O)n(-c2cccc(C)c2)c(=O)c2c1c1cc(OC)ccc1n2C,inactive

row,Structure (SMILES),Potency
1,O=C(Cc1ccccc1)Nc1cccc(C(=O)N/N=C/c2ccco2)c1,inactive
2,CCc1cccc(C)c1Nc1c(-c2ccc(N(C)C)cc2)nc2ncccn12,inactive
3,Cc1cc(C)cc(NS(=O)(=O)c2cc3c(cc2C)NC(=O)CO3)c1,inactive
4,O=C(Nc1ccccc1)c1ccccc1OCc1ccccc1,inactive
5,CCOc1ccc(C(=O)/C=C/c2cn(CC(O)CN3CCCCCC3)c3ccccc23)cc1 (centres undefined),inactive
6,COc1cccc2c1C(=O)c1c(O)c3c(c(O)c1C2=O)CC(O)(C(C)=NNC(=O)c1ccc(Cl)c(Cl)c1)CC3OC1CC(N)C(O)C(C)O1 (centres undefined),50.1 µM (active)
7,CS(=O)(=O)c1ccc(C(=O)OCC(=O)NNC(=O)COc2ccc(Cl)cc2)cc1,79.4 µM (active)
8,CCc1nnc(SCc2c(F)cccc2Cl)c2cc3sccc3n12,inactive
9,O=C1CCCC(O)=C1N=Nc1ccc(S(=O)(=O)N2CCOCC2)cc1,35.5 µM (active)
10,Cc1ccccc1-c1nnc(SCC(=O)NCc2ccc3c(c2)OCO3)n1C,inactive
11,C/C(=N\Nc1ccc(S(N)(=O)=O)cc1[N+](=O)[O-])c1cccs1,25.1 µM (active)
12,COC(=O)/C=C\C(=O)Nc1cccc([N+](=O)[O-])c1,inactive
13,Cc1ccccc1-n1c(=O)c2ccccc2n(Cc2ccc(F)cc2)c1=O,inactive
14,Cc1cc(-c2n[nH]c(=S)n2/N=C/c2ccco2)n[nH]1,44.7 µM (active)
15,CC(C)N(C(=O)CSc1nnc(NC2CC2)s1)c1ccccc1,inactive
16,CCOC(=O)c1c(C)[nH]c(C)c1S(=O)(=O)N(C)CC(=O)N1CCN(c2ccccc2)CC1,inactive
17,COc1ccc(Cl)cc1-n1c(CCC(=O)O)ccc1-c1ccc(C)cc1,inactive
18,C=CCn1c(=S)[nH]c2scc(-c3ccco3)c2c1=O,4.47 µM (active)
19,CCOC(=O)N1CCC(N2Cc3cccc(C(=O)Nc4c(C)cccc4CC)c3C2=O)CC1,inactive
20,CC1CCCN(C(=O)c2cc(-c3ccco3)nc3ccccc23)C1 (centres undefined),28.2 µM (active)
21,CC(=O)Nc1ccc(S(=O)(=O)NC2(C(F)(F)F)C(=O)NC(C)=C2C#N)cc1 (centres undefined),22.4 µM (active)
22,COc1ccc(/C=C/C(=O)NC(=S)N2CCCC(C(N)=O)C2)cc1 (centres undefined),inactive
23,CCCCCn1c(CCNC(=O)c2ccc(F)cc2)nc2ccccc21,inactive
24,O=C(COc1ccccc1)Nc1ccc(N2CCN(C(=O)c3cccs3)CC2)cc1,inactive

# From PubChem BioAssay AID588590 (National Center for Advancing Translational Sciences (NCATS), 2011)
